The values below come from PubChem BioAssay.

Calls of active or inactive are those of the source.

Assay [1] is described as follows: binders of probe aFSTL3 on microarray, primary screen, stem cell growth factor project, biochemical, small-molecule microarray, fluorescence 635/667 (AID 1064).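 Further: measures binding of the biotinylated anti-FSTL3 antibody to printed compounds.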 To be noted: higher = more signal.
Assay [2] in a line: binders from COS7 lysate, DM2A8 probe, primary screen, torsin A project, cell lysate, small-molecule microarray, fluorescence 635/667 (AID 1065). To be noted: higher = more signal, COS7 lysate expressing mutant human TOR1A.
A short description of assay [3]: binders of probe aFGF2 on microarray, primary screen, stem cell growth factor project, biochemical, small-molecule microarray, fluorescence 635/667 (AID 1067).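 Further: measures binding of biotinylated aFGF2 protein to printed compounds on slides; z-score merges feature fluorescence and signal-to-noise across triplicate slides.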 To be noted: higher = more signal.
Assay [4] is described as follows: binders of probe aFGF10 on microarray, primary screen, stem cell growth factor project, biochemical, small-molecule microarray, fluorescence 635/667 (AID 1071).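 Further: score merges 667 nm spot intensity and signal to noise from triplicate slides.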 The note with it: higher = more signal.
In assay [5] the target is Neurogenic locus notch homolog protein 2 (Homo sapiens) (UniProt Q04721). Put plainly: Notch2 binders on small-molecule microarrays, primary screen, biochemical, small-molecule microarray, 635 nm fluorescence, stem cell growth factors (AID 1073). To be noted: Notch2 binding, higher = more signal.
Assay [6] has as its target Pro-neuregulin-1, membrane-bound isoform (Homo sapiens) (UniProt Q02297). Put plainly: NRG1 binders on small-molecule microarrays, primary screen, psychiatric disease protein project, biochemical, small-molecule microarray, fluorescence 635/667 (AID 1075).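 Further: score combines 667 nm spot fluorescence with signal to noise.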 To be noted: NRG1 binding, 635 nm fluorescence, higher = more signal.
For assay [7], the system named is Neuregulin-1 EGF-like domain. Put plainly: binders of neuregulin-1 EGF-like domain, primary screen, biochemical, small-molecule microarray, 635 nm fluorescence (AID 1081).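 Further: binding of the protein to compounds printed on small-molecule microarray slides.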 The note with it: small-molecule microarray binding, higher = more signal.
Assay [8] can be described thus: FRG1 promoter luciferase signal modulators, primary screen, FRG1 inhibition for FSHD, cell-based, C2C12 myotubes, firefly/Renilla luciferase, luminescence (AID 1084). To be noted: higher = more signal, called active from +8 up or from −8 down.
Assay [9] can be described thus: binders of probe aFST on microarray, primary screen, stem cell growth factor project, biochemical, small-molecule microarray, fluorescence 635/667 (AID 1086).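 Further: score merges 667 nm fluorescence with signal-to-noise of each printed compound spot.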 To be noted: higher = more signal.
Assay [10] in a line: binders of probe aHhip on microarray, primary screen, stem cell growth factor project, biochemical, small-molecule microarray, fluorescence 635/667 (AID 1087).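 Further: score merges spot fluorescence at 667nm with spot signal to noise ratio.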 To be noted: higher = more signal.

Sequence of Neurogenic locus notch homolog protein 2 (Homo sapiens) (Q04721 whole entry, looked up, canonical isoform): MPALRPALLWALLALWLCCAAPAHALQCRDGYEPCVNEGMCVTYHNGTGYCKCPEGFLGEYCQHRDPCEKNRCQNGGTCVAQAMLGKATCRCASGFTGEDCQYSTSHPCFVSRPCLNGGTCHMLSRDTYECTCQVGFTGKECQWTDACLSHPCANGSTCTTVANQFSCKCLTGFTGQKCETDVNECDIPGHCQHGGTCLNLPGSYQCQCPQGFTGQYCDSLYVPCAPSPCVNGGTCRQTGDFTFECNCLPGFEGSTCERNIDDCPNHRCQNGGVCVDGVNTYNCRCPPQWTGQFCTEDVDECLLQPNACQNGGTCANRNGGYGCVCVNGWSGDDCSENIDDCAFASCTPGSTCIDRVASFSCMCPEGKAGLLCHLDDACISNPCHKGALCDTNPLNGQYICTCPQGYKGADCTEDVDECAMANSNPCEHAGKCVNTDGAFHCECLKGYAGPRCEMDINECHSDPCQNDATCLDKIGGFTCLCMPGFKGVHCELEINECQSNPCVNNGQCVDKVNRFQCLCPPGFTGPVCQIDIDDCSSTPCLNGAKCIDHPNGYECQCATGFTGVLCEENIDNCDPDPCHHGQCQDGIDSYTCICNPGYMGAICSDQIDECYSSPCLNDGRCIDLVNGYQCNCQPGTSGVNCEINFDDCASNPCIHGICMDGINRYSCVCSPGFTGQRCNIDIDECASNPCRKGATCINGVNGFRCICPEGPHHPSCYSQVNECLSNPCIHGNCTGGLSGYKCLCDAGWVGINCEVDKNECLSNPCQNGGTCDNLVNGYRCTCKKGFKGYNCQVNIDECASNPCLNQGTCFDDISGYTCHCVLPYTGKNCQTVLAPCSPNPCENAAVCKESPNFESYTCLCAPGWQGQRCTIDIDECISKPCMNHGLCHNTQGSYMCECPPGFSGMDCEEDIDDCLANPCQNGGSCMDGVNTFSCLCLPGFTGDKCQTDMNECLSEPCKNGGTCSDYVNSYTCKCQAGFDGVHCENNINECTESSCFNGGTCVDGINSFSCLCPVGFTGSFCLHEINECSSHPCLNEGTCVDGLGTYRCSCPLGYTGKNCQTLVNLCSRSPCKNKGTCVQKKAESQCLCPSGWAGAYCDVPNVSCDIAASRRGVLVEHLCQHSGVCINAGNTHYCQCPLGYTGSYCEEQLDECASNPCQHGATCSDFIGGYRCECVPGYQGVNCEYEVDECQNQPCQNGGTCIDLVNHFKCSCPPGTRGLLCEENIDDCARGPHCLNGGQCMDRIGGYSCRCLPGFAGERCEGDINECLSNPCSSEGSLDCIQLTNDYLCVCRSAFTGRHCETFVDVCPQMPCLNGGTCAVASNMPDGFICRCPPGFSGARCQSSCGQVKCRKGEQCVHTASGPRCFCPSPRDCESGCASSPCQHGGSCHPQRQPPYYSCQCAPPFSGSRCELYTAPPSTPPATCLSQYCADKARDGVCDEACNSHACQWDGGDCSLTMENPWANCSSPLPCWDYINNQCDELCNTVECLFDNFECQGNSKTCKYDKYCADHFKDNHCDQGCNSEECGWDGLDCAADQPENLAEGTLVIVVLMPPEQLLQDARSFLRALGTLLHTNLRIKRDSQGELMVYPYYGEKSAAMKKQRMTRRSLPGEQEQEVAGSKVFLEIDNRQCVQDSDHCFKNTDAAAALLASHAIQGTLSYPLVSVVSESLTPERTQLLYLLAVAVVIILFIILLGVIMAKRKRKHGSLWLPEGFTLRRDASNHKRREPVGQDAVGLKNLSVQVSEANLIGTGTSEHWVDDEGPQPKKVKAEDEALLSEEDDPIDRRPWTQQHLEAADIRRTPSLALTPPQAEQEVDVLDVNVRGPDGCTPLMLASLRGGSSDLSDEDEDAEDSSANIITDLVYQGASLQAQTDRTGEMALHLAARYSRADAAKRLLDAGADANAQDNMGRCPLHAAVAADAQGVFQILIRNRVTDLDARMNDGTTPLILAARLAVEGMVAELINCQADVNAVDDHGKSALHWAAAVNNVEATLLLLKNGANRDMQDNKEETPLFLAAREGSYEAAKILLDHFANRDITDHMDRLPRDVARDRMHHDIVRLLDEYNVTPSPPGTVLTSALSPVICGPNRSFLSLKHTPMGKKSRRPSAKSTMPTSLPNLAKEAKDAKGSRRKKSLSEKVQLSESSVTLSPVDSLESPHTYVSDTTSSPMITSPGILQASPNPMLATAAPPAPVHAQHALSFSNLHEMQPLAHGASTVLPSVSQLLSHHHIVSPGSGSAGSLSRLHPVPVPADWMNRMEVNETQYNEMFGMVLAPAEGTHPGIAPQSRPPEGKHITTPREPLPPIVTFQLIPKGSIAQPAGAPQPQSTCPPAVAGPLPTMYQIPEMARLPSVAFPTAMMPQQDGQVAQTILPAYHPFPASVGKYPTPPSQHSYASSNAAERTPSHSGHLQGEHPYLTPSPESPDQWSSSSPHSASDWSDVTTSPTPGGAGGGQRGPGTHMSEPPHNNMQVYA
Sequence of Pro-neuregulin-1, membrane-bound isoform (Homo sapiens) (Q02297 whole entry, looked up, the tested form may be a part, canonical isoform): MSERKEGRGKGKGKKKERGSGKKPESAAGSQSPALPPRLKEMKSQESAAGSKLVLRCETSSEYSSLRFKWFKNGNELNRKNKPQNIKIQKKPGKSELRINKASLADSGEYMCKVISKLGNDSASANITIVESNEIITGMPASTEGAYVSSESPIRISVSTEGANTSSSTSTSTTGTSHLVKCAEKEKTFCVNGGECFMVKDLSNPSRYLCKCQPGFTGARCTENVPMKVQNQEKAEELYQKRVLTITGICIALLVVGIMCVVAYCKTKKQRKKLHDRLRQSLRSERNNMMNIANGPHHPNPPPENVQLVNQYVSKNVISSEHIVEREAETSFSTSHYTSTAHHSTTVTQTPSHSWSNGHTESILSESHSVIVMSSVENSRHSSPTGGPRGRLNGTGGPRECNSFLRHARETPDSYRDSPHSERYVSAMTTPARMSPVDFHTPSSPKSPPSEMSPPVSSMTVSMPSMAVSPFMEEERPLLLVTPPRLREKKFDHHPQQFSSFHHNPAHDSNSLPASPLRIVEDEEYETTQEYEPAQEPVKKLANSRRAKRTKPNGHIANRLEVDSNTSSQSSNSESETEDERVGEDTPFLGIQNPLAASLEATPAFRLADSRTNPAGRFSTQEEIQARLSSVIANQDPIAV

On to `CCOc1cc(C(O)C2C=CC3C(=O)N(C)C(=O)C3N2Nc2ccccc2)ccc1O` (stereo not given), for which the composite z-score in assay [1] is -0.329; in [2], 0.101; in assay [3], 0.0827; in assay [4], 0.305; in assay [5], 1.46; in [6], 1.78. The values for the composite z-score in assay [7], in [9] and in assay [10] were 1.49, 0.472 and 0.24, respectively. In addition, the z-score in [8] was 0.55 (inactive).

`CN1C(=O)C2C=CC(C(O)c3ccc(F)cc3)N(Nc3ccccc3)C2C1=O` (stereo not given): the composite z-score in assay [1] is -0.12; in [2] it was -0.286; in assay [3], -0.0222; in assay [4], 0.208; in assay [5], 1.24; in assay [6] it was 1.35. Further, the values for the composite z-score in assay [7], in assay [9] and in assay [10] were 1.34, 0.862 and -0.215, respectively. Besides, the z-score in [8] is -0.604 (inactive).

As for `CN(C)CCCNC(=O)[C@@]1(c2ccc([N+](=O)[O-])cc2)CC(=O)N(CC23CC4CC(CC(C4)C2)C3)[C@@H]1c1ccc(CO)cc1I`, the composite z-score in assay [1] is -0.319; in [2], 0.634; in assay [3] it was -0.0687; in [4], 0.272; in [5] it was 1.2; in [6] it was 0.343. In addition, the composite z-score in [7] stood at 1.36; in assay [9], 1.48; in assay [10] it was 0.0749. Also, the z-score in [8] is -2.44 (inactive).

Consider `O=c1n(-c2ccccc2)c(=O)n2n1CC(COc1ccccc1)=C([C@H](O)CCc1ccccc1)[C@@H]2CO`, for which the composite z-score was -0.333 in assay [1]; -0.0765 in [2]; -0.141 in [3]; 0.265 in assay [4]; 0.094 in assay [5]; -0.153 in assay [6]. Also, the composite z-score in [7] was 0.0463; in assay [9], 0.0915; in assay [10], -0.318. Further, the z-score in assay [8] is -2.53 (inactive).

In the case of `C=CCC(OC(C)=O)[C@@H]1[C@@H](N(Cc2cccc3ccccc23)C(=O)c2cccc3ccccc23)c2cc(OCCCO)ccc2N1C(=O)c1ccc(-c2ccccc2)cc1` (stereo not given in full), the composite z-score in [1] is -0.0699; in [2] it was 0.103; in [3], -0.105; in assay [4], 0.0552; in [5], -0.603; in assay [6], 0.523. Moreover, the composite z-score is -0.825 in [7], 0.234 in assay [9] and 0.607 in assay [10]. Also, in [8], the z-score is -1.66 (inactive).

As for `C=C(/C(=C/C[C@H](OC(C)=O)c1cccc(OCCO)c1)c1cnc2ccccc2c1)C(C)C`, the composite z-score is -0.104 in assay [1]; 0.21 in assay [2]; -0.108 in assay [3]; 0.459 in assay [4]; 1.56 in assay [5]; 0.35 in assay [6]. Moreover, the composite z-score in assay [7] is 0.914; in [9] it was -0.241; in [10], -0.0618. For the same compound, the z-score in assay [8] was -0.127 (inactive).

Turning to `[N-]=[N+]=NCc1ccccc1[C@H]1OC(c2ccc(OCCCO)cc2)=N[C@@]1(CCS(=O)(=O)c1ccccc1)C(=O)NCC(O)CO` (stereo not given in full), the composite z-score was 0.115 in assay [1]; -0.191 in [2]; 0.252 in assay [3]; 0.564 in assay [4]; 1.47 in [5]; 1.25 in assay [6]. The composite z-score in assay [7] was determined as 1.36; in [9], 1.46; in [10], 0.126. For the same compound, in assay [8], the z-score was 0.515 (inactive).

Consider `C=C(COC)/C(=C/C[C@H](OC(=O)c1ccncc1)c1ccccc1OCCO)c1cnc2ccccc2c1`, for which the composite z-score in [1] was -0.776; in assay [2], 0.171; in assay [3], -0.0524; in assay [4] it was 1.18; in assay [5], 1.34; in assay [6] it was 1.47. Further, the composite z-score in assay [7] is 1.24; in [9], 1.07; in assay [10], -0.242. Besides, the z-score in [8] is 1.01 (inactive).

For the compound `CC(C)C(=C=CC[C@H](O)c1cccc(OCCO)c1)C[C@H](O)c1cc(Cl)cc(Cl)c1O`, the composite z-score in assay [1] was -0.205; in [2] it was -0.178; in [3], -0.116; in [4] it was 0.792; in [5], -0.022; in assay [6], 0.462. Moreover, the composite z-score in [7] is 0.827; in assay [9], 0.53; in assay [10], 0.0722. Besides, in assay [8], the z-score is 0.209 (inactive).

With `CC(C)(C)OC(=O)CC[C@]1(C(=O)NCC(O)CO)N=C(c2ccc(OCCCO)cc2)O[C@H]1c1ccccc1` (stereo not given in full), the composite z-score is 1.07 in [1]; 1.58 in assay [2]; -0.0099 in [3]; 0.391 in assay [4]; 0.493 in assay [5]; 0.866 in assay [6]. In addition, the composite z-score is 1.33 in [7], 0.36 in assay [9] and -0.323 in assay [10]. The z-score in assay [8] is 0.974 (inactive).

With `COC(=O)c1c2oc(c1C(=O)OC)C(=O)N(Cc1ccccc1)Cc1cn(nn1)C[C@H](Cc1ccccc1)NC(=O)N[C@H](CO)CC2`, the composite z-score in assay [1] is -0.462; in assay [2], -0.277; in assay [3], -0.105; in assay [4], 0.138; in assay [5], -0.0194; in assay [6], 0.229. The composite z-score in assay [7] was 1.1; in assay [9], 0.0118; in [10] it was 0.0092. For the same compound, the z-score in [8] is -0.736 (inactive).

`CC(C)(C)OC(=O)CC[C@@]1(C(=O)NCc2ccccc2)N=C(c2ccc(OCCCO)cc2)O[C@@H]1c1ccccc1N=[N+]=[N-]`: the composite z-score in assay [1] was found to be 0.418; in assay [2], 0.559; in assay [3], 0.246; in [4], 0.885; in assay [5], 1.64; in [6], 1.75. The values for the composite z-score in [7], in [9] and in [10] were 0.968, 1.13 and 0.0115, respectively. Moreover, in assay [8], the z-score is 1.16 (inactive).

Turning to `Cc1ccc(S[C@]2(C(=O)NCC(F)(F)F)CC(=O)N(Cc3ccccc3C(F)(F)F)[C@@H]2c2ccc(CO)cc2I)cc1`, the composite z-score in [1] is 0.52; in assay [2], -0.893; in assay [3] it was -0.157; in [4], -0.954; in assay [5], -1.15; in [6], -0.12. For the same compound, the composite z-score in assay [7] was 0.124; in assay [9] it was -0.818; in assay [10], -0.236. In [8], the z-score was -1.24 (inactive).

On to `C[C@@H]1NC(=O)[C@@]23C(=O)N[C@@H](Cc4ccccc4)C2[C@H](C)[C@@]2(C)O[C@H]2C3/C=C/C/C=C\CNC(=O)[C@@H]2CCCN2C1=O` (stereo not given in full), for which the composite z-score was -0.301 in assay [1]; 0.009 in assay [2]; -0.158 in assay [3]; 0.139 in assay [4]; -0.355 in assay [5]; -0.365 in [6]. The composite z-score in assay [7] was 0.519; in assay [9], -0.276; in assay [10] it was -0.249. Also, in assay [8], the z-score was 0.251 (inactive).

Take `CCOC(=O)C1=CC[C@@H](c2cccc(Cl)c2)N(S(=O)(=O)c2ccc(C)cc2)C1`: the composite z-score came out at 0.432 in assay [1]; 0.627 in assay [2]; 0.067 in [3]; 0.336 in assay [4]; 0.0142 in assay [5]; 1.31 in [6]. The composite z-score in [7] was 1.2; in assay [9] it was 0.329; in assay [10] it was -0.0994. In addition, the z-score in assay [8] is -2.76 (inactive).

Consider `COc1ccc(CCN2C(=O)[C@@]3(Cc4ccccc42)c2ccccc2C(=O)N(Cc2ccccc2OC)[C@H]3c2ccc(CO)cc2)cc1`, for which the composite z-score is 0.502 in [1]; -0.277 in assay [2]; 0.0252 in assay [3]; -0.0162 in assay [4]; -0.779 in assay [5]; -0.634 in [6]. Also, the composite z-score in [7] is -0.322; in [9], -0.275; in [10], 0.21. For the same compound, in [8], the z-score is -1.01 (inactive).
